Screens as filed in PubChem.
An excerpt weighted towards active compounds, which were near 11% of everything screened.
BAZ2B inh: blocks human BAZ2B | Potency, µM (doses to about 114 µM), without a hit: at the highest dose activity change, negative = inhibition, actives largely listed as inhibitors | AlphaScreen BAZ2B-H3K14Ac peptide displacement | 360,000 tested, 4.4% active | AID 504333; further: on the % scale 0 is the no-effect control and ±100 the full control effect; nearly all actives have a fitted effect of over 60% in size
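BAZ2B 50 nM plus b-H3(5-23)K14Ac 50 nM, PBS pH 7.4/0.01% Tween-20, 30 min RT; compound added (max 110 uM), 30 min RT; streptavidin donor/Ni-chelate acceptor beads 10 ug/mL final, 20 min dark; AlphaScreen read.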
HP1b binding inh: inhibitors of HP1-beta chromodomain binding to methylated histone tails | P83916 | AlphaScreen HP1-beta / biotin-H3K9me3 peptide binding | Potency, µM (series often up to 114 µM), inactives show top-dose activity change, negative = inhibition, actives largely listed as inhibitors | 390,000 tested, 0.56% active | AID 540317; further: nearly all actives have a fitted effect of over 70% in size
Target sequence (P83916 whole entry, looked up): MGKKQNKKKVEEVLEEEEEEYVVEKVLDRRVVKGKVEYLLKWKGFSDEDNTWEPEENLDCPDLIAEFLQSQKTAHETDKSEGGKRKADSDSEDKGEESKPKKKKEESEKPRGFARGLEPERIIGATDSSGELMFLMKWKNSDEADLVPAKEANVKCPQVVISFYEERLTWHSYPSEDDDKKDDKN
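Compound inhibition of the preformed complex between 50 nM HP1-beta and 50 nM biotinylated H3K9me3 peptide was read by AlphaScreen. Buffer was PBS pH 7.4 with 0.01% Tween-20. Incubations ran 30 min at room temperature, with 10 ug/mL donor/acceptor beads.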
JMJD2A Tudor inh: inhibitors of human JMJD2A Tudor domain; O75164; AlphaScreen JMJD2A-Tudor / H3K4me3 peptide binding; Potency, µM (series often up to 114 µM), inactives show at the highest dose activity change, negative = inhibition, hits mostly inhibitors; 390,000 tested, 4.4% active; AID 504339; further: on the % scale 0 is the no-effect control and ±100 the full control effect; nearly all actives have a fitted effect of over 50% in size
L3MBTL1 block: L3MBTL1 (human) inhibition | Q9Y468 | AlphaScreen L3MBTL1–H3K9me1 peptide binding | Potency, µM (top dose mostly 57.1 µM), without a hit: top-dose activity, negative = inhibition, actives largely listed as inhibitors | 230,000 tested, 0.66% active; further: on the % scale 0 is the no-effect control and ±100 the full control effect; nearly all actives have a fitted effect of over 60% in size
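Read-out is AlphaScreen signal from streptavidin donor and nickel chelate acceptor beads (10 ug/mL final each) bridging L3MBTL1 (50 nM) and biotinylated K9-monomethylated H3(1-15) peptide (75 nM), after 30 min compound exposure at room temperature.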
G9a inh: inhibitors of human histone lysine methyltransferase G9a | Q96KQ7 | Potency, µM (titrated, usually from 102 µM), inactives show at the highest dose activity, negative = inhibition, usual class: inhibitors | G9a H3K9 monomethylation, AlphaScreen, 2 h | 350,000 tested, 8.8% active; further: on the % scale 0 is the no-effect control and ±100 the full control effect; nearly all actives have a fitted effect of over 75% in size
Target sequence (Q96KQ7 913-1193 limits assumed): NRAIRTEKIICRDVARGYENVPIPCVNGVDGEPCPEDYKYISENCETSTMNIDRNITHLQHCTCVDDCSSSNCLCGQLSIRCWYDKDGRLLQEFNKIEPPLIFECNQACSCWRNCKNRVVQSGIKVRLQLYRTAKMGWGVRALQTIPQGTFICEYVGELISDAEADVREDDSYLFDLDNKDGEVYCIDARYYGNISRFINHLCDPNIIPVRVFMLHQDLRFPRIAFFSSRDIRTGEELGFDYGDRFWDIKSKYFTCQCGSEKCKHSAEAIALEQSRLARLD
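G9a (20 nM) was preincubated 15 min with compound, then reacted 2 h at room temperature with 500 nM biotin-H3K9 peptide and 20 µM SAM. Monomethyl-H3K9 detected by AlphaScreen using anti-H3K9me1 antibody.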
* hit, by the source's call; ? = inconclusive; . = no result shown; ! = a repeat was not active; [ ] = another dose, or the depositor's remark. The call rests on the fitted dose curve; in most records, active means well fitted inhibition curve with a large enough effect; inconclusive means small, poorly fitted or top-dose-only effect; inactive means no such curve, though single readings can be large or run the other way. Potency means the concentration at half of the fitted maximal effect.

SMILES	BAZ2B inh	HP1b binding inh	JMJD2A Tudor inh	L3MBTL1 block	G9a inh
CN(CC(=O)Nc1ccc(Cl)c(C(F)(F)F)c1)C(=O)c1ccc(N2CCOCC2)c([N+](=O)[O-])c1	-36%	?	?	0%	32µM*
COc1cccc(-c2nc3c(C#N)c[nH]n3c2NC2CCCC2)c1OC	-12%	28%	-10%	.	-4%[59 µM]
COc1cc(CN2CCN(c3ccc(C)cc3)CC2)cc([N+](=O)[O-])c1O	?	12%	-33%	-5%	-15%[59 µM]
COc1cccc(/C=C2\CCc3ccccc3C2=O)c1	50%	87%	79%	59%	260%
CCOC(=O)c1c(C)[nH]c(C)c1S(=O)(=O)N1CCCC(C(=O)Nc2cccc(CC)c2)C1 (centres undefined)	-27%	10%	-25%	.	-31%[59 µM]
CCOC(=O)c1cc(-c2ccc(OC)cc2)n(CCC(=O)NCCc2ccc(OCC)c(OCC)c2)c1C	-1%	29%	-21%	.	-28%[59 µM]
O=C(CN1C(=O)NC2(CCCC2)C1=O)N1CCN(S(=O)(=O)c2cc(Cl)ccc2Cl)CC1	1%	3%	-12%	-2%	16%[12.7 µM]
Cc1cc(C)c2c(CC(=O)Nc3ccc(S(=O)(=O)N4CCCC(C)C4)cc3)coc2c1 (centres undefined)	-33%	-3%	-23%	.	-30%[59 µM]
O=C(Nc1ccc(Cl)cc1F)C1CCCN(C2=NS(=O)(=O)c3ccccc32)C1 (centres undefined)	13%	22%	-18%	4%	50µM*
COc1ccc(C(CC(=O)NCc2ccccc2Cl)N2Cc3ccccc3C2=O)cc1OC (centres undefined)	-5%	41%	1%	.	11%[59 µM]
Cc1cc2ccccc2cc1CN1CCCCC1	-6%	42%	0%	2%	14%
Cc1cccc(C(=O)Nc2nnc(SCc3cc(=O)n4cccc(C)c4n3)s2)c1	-2%	14%[57 µM]	-30%	.	-6%[59 µM]
COc1ccc(OC)c(S(=O)(=O)N(C(C)=O)c2ccc3oc(=O)sc3c2)c1	-20%	62%	1%	.	35µM*
CCN1CCOC(=O)C1CC(=O)Nc1ccccc1C(F)(F)F (centres undefined)	-39%	-17%	-34%	.	2.2µM*
O=C(CCc1ccccc1)NNC(=O)COc1ccc(Br)cc1	5%	50µM*	20µM*	.	23%[59 µM]
O=c1nc2ccccc2c2n1CC(CN1CCN(c3ccccc3)CC1)N2 (centres undefined)	.	.	.	.	34%[59 µM]
Cc1ccc2c(c1)=C(c1sc(N(C)c3ccc(O)cc3)nc1O)C(=O)N=2	-19%	9%	-3%	.	45µM*
COc1cc(C2NC(=O)NC(C)=C2C(=O)OCC2CCCCC2)ccc1O (centres undefined)	?	16%	-20%	4%	.
COc1cccc(-c2nc(N3CCN(C)CC3)c3ccccc3n2)c1	.	.	.	.	-4%[0.501 µM]
CCOc1cc(C(=O)OC(C(=O)NC(=O)NC)c2ccccc2)ccc1OCC(=O)N1CCOCC1 (centres undefined)	.	13%	-5%	1%	.
Cc1ccc(-c2ccc(CCC(=O)O)n2-c2ccc(O)cc2)cc1	?	-20%	?	-3%	?
COc1ccccc1C1c2c(-c3ccc(Cl)cc3)n[nH]c2C(=O)N1c1ccc(C)cc1 (centres undefined)	.	22%	?	.	?
COc1ccccc1CNC(=O)c1cccn1-c1nnc(N2CCCC2)s1	-2%	21%	-9%	.	6%[59 µM]
Cc1ccccc1C(=O)Nc1cccc(-c2nc3cccnc3s2)c1	?	11%	100µM*	.	-60%[59 µM]
COc1ccccc1/C=C1\CCCC2=C1Nc1nnnn1C2c1ccccc1OC (centres undefined)	?	7%	?	-4%	10µM*
SMILES	BAZ2B inh	HP1b binding inh	JMJD2A Tudor inh	L3MBTL1 block	G9a inh
O=C(Nc1cc([N+](=O)[O-])ccc1N1CCCC1)c1ccco1	-11%	5%	-16%	0%	50µM*
COc1ccc(Nc2ncc(C(=O)N3CCN(c4ccc(F)cc4)CC3)c3ccccc23)cc1	-14%	21%	-25%	-7%	-7%[59 µM]
CCOc1ccccc1NC(=O)Cn1ncc2c([nH]c3ccccc32)c1=O	9%	24%	-17%	.	31%[59 µM]
CCN1C2=C(C(=O)CCC2)C(c2ccc(O)cc2)C2=C1CCCC2=O	5%	27%	-1%	6%	20µM*
O=C1/C(=C\c2ccco2)SC(=S)N1C1CCCCC1	10µM*	.	.	0%[2.29 µM]	6%[0.501 µM]
Cc1cc(COc2ccccc2O)on1	6%	47%	2%	.	71µM*
Cc1ccc(OCC(=O)NCC(=O)OCc2cc(=O)n3nc(CC(C)C)sc3n2)cc1	-3%	24%	6%	.	4%[59 µM]
Cc1ccc(NC(=O)CN2C(=O)NC3(CCCc4ccccc43)C2=O)cc1S(=O)(=O)N1CCOCC1 (centres undefined)	-27%	36%	-2%[11.4 µM]	-6%	?
CN1CCN(c2ccc(NC(=O)c3ccc(-c4ccc(Br)cc4)o3)cc2)CC1	25µM*	?	35µM*	-24%[11.4 µM]	32µM*
CN1Cc2c(N)cccc2C(c2ccccc2)C1 (centres undefined)	0%	41%	-21%	-8%	14µM*!
O=C(CCNC(=O)c1ccccc1Cl)Nc1nc2ccc(F)cc2s1	-16%	54%	-2%	4%	-1%[12.7 µM]
O=C(COc1ccccc1Cl)Nc1cccc(S(=O)(=O)NC2=NCCCCC2)c1	-1%	26%	-17%	1%	50µM*
Cc1ccc(S(=O)(=O)NCC(c2ccccc2)N2CCCCC2)cc1 (centres undefined)	2%	17%	1%	7%	.
CCC(=O)Nc1nnc(-c2ccc(Cl)s2)o1	.	25%	-19%	.	-10%
S=c1[nH]nc(COc2ccccc2)n1/N=C/c1ccccc1Br	-17%	4%	-26%	.	8.9µM*
O=C(CCN1C(=O)C2CC=C(Cl)CC2C1=O)N1CCCCC1 (centres undefined)	-8%	-1%	?	-14%	11µM*
FC(F)(F)c1ccc(-c2noc(-c3ccccc3Br)n2)cc1	10%	58%	3%	.	12%[59 µM]
CN(C)c1cccc2c1c(NC(=O)Nc1ccc(Cl)cc1Cl)nn2C	1%	25%	-20%	6%	-10%
Cc1occc1-c1nnc(SCC(=O)NCCc2ccccc2)o1	-23%	-18%	-24%	-3%	-1%
COc1ccc(N=C2C(=Nc3ccc(OC)cc3)N(c3ccccc3)C(=S)N2C(=O)c2ccc(Cl)cc2)cc1	?	?	?	-16%	7.1µM*
CCN1CCc2nc(SCC(=O)Nc3ccc(OC)cc3)c(C#N)cc2C1	-2%	22%	-13%	2%	?
COc1cccc(-c2nc3c(c(SCC(=O)Nc4cccc(C)c4C)n2)Cc2c(CO)cnc(C)c2O3)c1	?	17%	-8%	.	-18%[59 µM]
COc1cccc(-c2nnc(-c3ccccc3NC(=O)c3cccc(C(F)(F)F)c3)o2)c1	-8%	17%	-4%	.	-23%[59 µM]
COc1ccc(C2C(C(C)=O)=C(C)N=c3s/c(=C\c4ccco4)c(=O)n32)c(OC)c1 (centres undefined)	.	?	32µM*	?	11µM*
O=S(=O)(Nc1ccc2c(c1)OCO2)c1ccccc1	-3%	6%	-14%	.	14µM*
Cn1nccc1/C=C(/C#N)S(=O)(=O)c1ccccc1	3%	-10%	40µM*	7%	0%[59 µM]
